Methyltransferases: Primary Screen for Target Class Profiling of Small Molecule Inhibitors of Methyltransferases; purified enzyme, MTase-Glo SAH luminescence; hits give low values; calls only at 40 µM; actives 3.9% (n = 25,000); AID 1745853, 2022; call rule not given here
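Each enzyme was reacted with SAM and its substrate, with compounds tested once at 40 uM; SAH formed was read by MTase-Glo luminescence.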
MTase-Glo ctr: Counterscreen for Target Class Profiling of Small Molecule Inhibitors of Methyltransferases | shares compounds with Methyltransferases | MTase-Glo coupled enzymes, SAH conversion luminescence, no MTase | Potency, µM (highest dose often 57.3 µM), usual class: inhibitors | actives 6% (n = 180) | AID 1745851, 2022; active = well fitted inhibition curve with a large enough effect
Of the large screens only hits and unclear results are named; the others gave an inactive call (follow-up assays come after a bar, where shown). This excerpt belongs to a sample that is enriched for hits.

Cc1nc2cccnc2n1CC1CCCN(S(=O)(=O)c2ccc3c(c2)OCCO3)C1 (stereo not drawn)	Methyltransferases active | MTase-Glo ctr inactive
CCC1C(=O)N(C)CCN1C(=O)c1coc(COc2ccc3c(c2)OCO3)n1 (stereo not drawn)	none
c1ccc(CN2CCc3c(sc4ncnc(N5CCOCC5)c34)C2)cc1	Methyltransferases active | MTase-Glo ctr inactive
COc1ccc(OC)c2c1cc1n2CC(C)(C(=O)NC2CCCCC2C)N(Cc2ccccn2)C1=O (stereo not drawn)	none
O=C(CN1CCC2(CC1)NC(=O)CC2C(=O)O)NCc1ccccn1 (stereo not drawn)	none
CC(=O)Nc1ccc(CN2CC3(Cc4ccccc4NC3=O)C2)cc1	none
Cc1cccc(-c2n[nH]n3c2nc(=O)c2ccc(C(=O)N4CCN(c5ccc(F)cc5)CC4)cc23)c1	none
Oc1ccc(/C=C/c2cc(O)cc(O)c2)cc1	none
NC(=O)C1CCN(c2cc(-c3noc([C@@H]4CCCN4Cc4ccc(Cl)cc4)n3)ccn2)CC1	none
COc1cc(C(=O)OCC2=CCC3C(C(=O)O)=COC(O[C@@H]4O[C@H](CO)[C@@H](O)[C@H](O)[C@H]4O)C23)ccc1O (stereo partly drawn)	none
CN(CCc1nc2ccc(Cl)cc2[nH]1)c1cc(C2CC(O)C2)nc(N)n1 (stereo not drawn)	Methyltransferases active | MTase-Glo ctr inactive
CC(O)(CC(=O)O)CC(=O)OCc1ccc(O[C@@H]2O[C@H](CO)[C@@H](O)[C@H](O)[C@H]2O)cc1 (stereo partly drawn)	Methyltransferases active
O=C(NCCNC(=O)c1cccnc1)c1cccnc1	none
CCS(=O)(=O)N(Cc1cccnc1)c1cccc(-c2ccc(C#N)cc2)c1	none
CCOCCCN1C(=O)c2cc3occc3n2CC1(C)C(=O)NC1CCCCCC1 (stereo not drawn)	none
Cc1ccc(Cn2c(=O)c3ccc(C(=O)NC4CCCC4)cc3n3c(=O)n(Cc4ccccc4)nc23)cc1	none
Cc1cc2[nH]c(=O)[nH]c2cc1S(=O)(=O)N1CCCC1	none
CC1(C(=O)NC2CCCCCC2)Cn2nc(-c3ccco3)cc2C(=O)N1Cc1ccco1 (stereo not drawn)	none
Cc1nccn1CCC1CCN(c2nccc(-c3ccccn3)n2)CC1	Methyltransferases active | MTase-Glo ctr inactive
C[C@@]12C[C@]3(O)O[C@H](O1)[C@]1(COC(=O)c4ccccc4)[C@H]3C[C@@]12O[C@@H]1O[C@H](COC(=O)c2ccccc2)[C@@H](O)[C@H](O)[C@H]1O	none
CCCCNC(=O)c1cccc(-c2cc(N3CCN(C)CC3)nc(N)n2)c1	Methyltransferases active | MTase-Glo ctr inactive
Cc1ccc(C)c(OCC(=O)N[C@H]2CCOC[C@H]2C2CCOCC2)c1C	none
CCOC(=O)c1cc2n(n1)CC(C)(C(=O)NCc1ccccc1)N(c1ccc(F)cc1)C2=O (stereo not drawn)	none
Cc1ccc(NC(=O)c2ccc(CN3CCNCC3)cc2)cc1Nc1nccc(-c2cccnc2)n1	none
CCN(CCNC(=O)C1CCCCC(=O)N1C)Cc1ccccc1 (stereo not drawn)	none
COc1cccc(CNC(=O)Nc2cccc(-c3ccc(N4CCCCC4)nn3)c2)c1	none
O=C(/C=C/c1ccc(O)c(O)c1)OC[C@H]1O[C@@H](OC2CCCCC2O)[C@H](O)[C@@H](O)[C@@H]1O (stereo partly drawn)	none
Cc1cc(-c2cc3c(cn2)N(C)CCN(C)C3)ccn1	Methyltransferases active | MTase-Glo ctr inactive
CC(=O)OC[C@]12[C@H](OC(C)=O)C(=O)[C@@H]3[C@@H](OC(C)=O)[C@@]14O[C@@]3(C)COC(=O)c1cccnc1[C@@H](C)[C@H](C)C(=O)O[C@@H]([C@H](O)[C@@H]2OC(C)=O)[C@]4(C)O	none
CCC(C)C(=O)N1CCC2(CCc3nn(Cc4ccccc4)c(=O)n3CC2)CC1 (stereo not drawn)	none
Cc1ccccc1-c1cc(O)c2c(c1)CN(C(=O)C1CCNCC1)CCO2	none
C[C@H](NCc1ccc(OCc2ccccc2F)cc1)C(N)=O	none
CNc1nccc(-c2cccnc2Oc2cc(C(=O)Nc3cccc(C(F)(F)F)c3)ccc2C)n1	none
CCOc1ccccc1CNC(=O)c1cc2n(n1)CC(C)(C(=O)NC1CCCC1)N(CC)C2=O (stereo not drawn)	none
COC[C@@H]1CN(S(=O)(=O)c2ccc(C)cc2)C[C@H]1c1ccncc1	none
CCC(C)NC(=O)c1ccc2c(=O)n(C)c3nnc(SCC(=O)Nc4cccc(C)c4)n3c2c1 (stereo not drawn)	none
CC1(C(=O)NC2CCCCCCC2)Cn2c(cc3occc32)C(=O)N1CCCN1CCCC1 (stereo not drawn)	none
Cn1c(=O)c2ccc(C(=O)NC3CCCC3)cc2n2c(=O)n(CC(=O)NC3CCCCC3)nc12	none
COC(=O)c1ncn2c1C(=O)N(CCCc1ccccc1)C(C)(C(=O)NC1CCCCC1)C2 (stereo not drawn)	none
CC(C)OCCCn1c(=O)c2cc(Cl)ccc2n2c(SCc3ccc(Cl)cc3)nnc12	none
CCN(CC)c1ncccc1CNC(=O)Nc1cccc(OC)c1	none
CC1(C(=O)NC2CCCCCC2)Cn2c(ccc2-c2ccccc2)C(=O)N1Cc1ccc(F)cc1 (stereo not drawn)	none
CCOC(=O)c1cc2n(n1)CC(C)(C(=O)NCCCOC)N(c1ccc(Cl)cc1)C2=O (stereo not drawn)	none
COc1cccc(CN2CCCC3(CCN(c4cc(C)nc(N)n4)C3)C2)c1OC (stereo not drawn)	Methyltransferases active | MTase-Glo ctr inactive
COc1cc(C[C@@]2(O)CO[C@@H](c3ccc(O[C@@H]4O[C@H](CO)[C@@H](O)[C@H](O)[C@H]4O)c(OC)c3)[C@H]2CO)ccc1O	none
Cn1c(=O)n(C)c2cc(S(=O)(=O)N3CCN(c4ccccn4)CC3)ccc21	none
O=C(/C=C/c1ccccc1O)O[C@@H]1O[C@H](CO)[C@@H](O)[C@H](O)[C@H]1O	none

Screening results as filed in PubChem.
